Measurements reported in PubChem BioAssay AID1347404 (Pan Lab, Icahn School of Medicine at Mount Sinai, 2020).
The whole screen tested about 140,000 compounds, of which about 860 (0.61%) were called active. Rule as the data show it: active = inhibition above about 25%; inactive = the rest. Shown is part of a subset that was picked to be rich in actives.

Each compound was assayed against E3 ubiquitin-protein ligase RBX1 (Homo sapiens) + Cullin-1 (Homo sapiens) (UniProt P62877+Q13616) (assay: inhibitors of human ROC1-CUL1 ubiquitin ligase activity (AID 1347404)). Details: in vitro K48 di-Ub FRET, acceptor:donor ratio, 45 min; at 10 µM; stronger effect = higher value.
E3 ubiquitin-protein ligase RBX1 (Homo sapiens) + Cullin-1 (Homo sapiens), sequence (P62877 whole entry, looked up): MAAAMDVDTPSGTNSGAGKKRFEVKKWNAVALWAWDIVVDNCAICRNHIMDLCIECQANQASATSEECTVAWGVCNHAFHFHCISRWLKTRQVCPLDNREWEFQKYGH
E3 ubiquitin-protein ligase RBX1 (Homo sapiens) + Cullin-1 (Homo sapiens), sequence (Q13616 whole entry, looked up): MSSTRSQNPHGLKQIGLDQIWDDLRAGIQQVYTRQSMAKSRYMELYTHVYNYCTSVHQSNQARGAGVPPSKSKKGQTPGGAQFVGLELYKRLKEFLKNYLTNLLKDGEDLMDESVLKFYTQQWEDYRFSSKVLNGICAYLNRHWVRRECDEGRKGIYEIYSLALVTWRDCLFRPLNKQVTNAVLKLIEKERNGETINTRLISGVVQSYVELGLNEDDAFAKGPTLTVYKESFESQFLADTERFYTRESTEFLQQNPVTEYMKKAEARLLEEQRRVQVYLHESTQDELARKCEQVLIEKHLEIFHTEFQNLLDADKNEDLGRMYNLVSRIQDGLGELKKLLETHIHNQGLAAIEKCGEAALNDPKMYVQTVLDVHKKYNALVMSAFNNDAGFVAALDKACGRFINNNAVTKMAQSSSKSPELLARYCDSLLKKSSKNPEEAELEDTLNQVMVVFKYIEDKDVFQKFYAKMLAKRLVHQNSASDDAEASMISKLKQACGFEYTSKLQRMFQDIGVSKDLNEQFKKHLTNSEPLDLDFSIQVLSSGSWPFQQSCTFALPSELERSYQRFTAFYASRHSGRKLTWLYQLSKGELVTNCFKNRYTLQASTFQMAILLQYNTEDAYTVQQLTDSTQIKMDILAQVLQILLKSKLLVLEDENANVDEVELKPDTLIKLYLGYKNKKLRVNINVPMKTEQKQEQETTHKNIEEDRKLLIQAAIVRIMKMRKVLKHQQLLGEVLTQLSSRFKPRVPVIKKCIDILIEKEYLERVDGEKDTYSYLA

| SMILES | inhibition |
| --- | --- |
| COc1ccc2nc(SCC#CCSc3nc4ccc(OC)cc4[nH]3)[nH]c2c1 | 7.63% (inactive) |
| c1ccc2c(Sc3ncnc4sc5c(c34)CCCC5)c[nH]c2c1 | 0.643% (inactive) |
| O=C1SC(=Nc2ccccc2)N=C1Cc1cccc(OC(=O)c2ccccc2)c1 | 2.05% (inactive) |
| CCOC(=O)C1C(C)=NC(=O)NC1c1cn(-c2ccccc2)nc1-c1ccc(Cl)cc1 (stereo not drawn) | -6.88% (inactive) |
| Cc1cc2nc(N3CCC(C(=O)NC45CC6CC(CC(C6)C4)C5)CC3)nc(C)c2cc1C | 17.1% (inactive) |
| CCOc1ccc(Cl)cc1S(=O)(=O)N1CCCCC1C (stereo not drawn) | 3.07% (inactive) |
| C/C(=N\O)c1sc2nc3ccccc3n2c1C | 26.5% (active) |
| CCOC(=O)C(C(=O)OCC)c1ccc(OC)cc1[N+](=O)[O-] | 2.12% (inactive) |
| CCCCNC(=O)c1nnn(-c2ccccc2)c1C | 9.64% (inactive) |
| COc1ccc(C(=O)Nc2ccc3nc(N4CCCCC4)cc(C)c3c2)cc1OC | -8.5% (inactive) |
| O=C(Nc1ccccc1Cl)c1cc(-c2ccc(Cl)s2)nc2ccccc12 | -7.97% (inactive) |
| O=C(C[n+]1c2ccccc2n2nc3c(cc21)c1cccc2cccc3c21)Nc1nc2ccccc2[nH]1 | 93.1% (active) |
| Cc1cc(/C=C2/C(=N)N3N=C(c4ccccc4Cl)SC3=NC2=O)c(C)n1-c1ccc(Cl)cc1Cl | 2.61% (inactive) |
| COCC(=O)N1CCCC(C(=O)c2cccc(C(F)(F)F)c2)C1 (stereo not drawn) | 11% (inactive) |
| Clc1ccc(-c2cc3ccccc3o2)cc1 | -1.45% (inactive) |
| CCN(CC)C(=O)c1sc(NC(=O)C(Sc2ccccc2)c2ccccc2)c(C#N)c1C (stereo not drawn) | 2.76% (inactive) |
| N#Cc1cccc(-c2cccc(-c3ccn[nH]3)c2)c1 | 2.7% (inactive) |
| Cc1ccc(C)c(NC(=O)NC2CCCc3ccccc32)c1 (stereo not drawn) | -5.58% (inactive) |
| Clc1cccc(N2N=C(c3cccs3)CC2c2ccccc2)c1 (stereo not drawn) | -9.66% (inactive) |
| CCOc1cc(/C=C2/C(=O)NN(c3ccc(CC)cc3)C2=O)c(Br)c(Br)c1O | 54.1% (active) |
| N#CC1C(=N)OC2=C(C(=O)CCC2)C1c1ccsc1 (stereo not drawn) | 6.79% (inactive) |
| O=C(OCc1ccccc1)c1ccc(O)c(O)c1 | 43% (active) |
| CCOc1ccc(/C=C2\C(=O)NN(c3ccc(Cl)c(Cl)c3)C2=O)cc1OCC | 1.02% (inactive) |
| COc1ccc2c(c1)CCCN2Cn1nc(COc2ccc(C3CCCCC3)cc2)n(C)c1=S | 0.371% (inactive) |
| CCOC(=O)C1(CCOC)CCN(Cc2ccc(C#CCCO)cc2)CC1 | -1.32% (inactive) |
| O=[N+]([O-])c1ccccc1/C=N/Nc1nc2c(s1)CCCC2 | -4.02% (inactive) |
| Cn1c(CC(=O)c2ccc(F)cc2)nccc1=O | 2.65% (inactive) |
| CCN(CC1CCCN(CCc2cccc(OC)c2)C1)C1CCN(C(C)=O)CC1 (stereo not drawn) | -12.6% (inactive) |
